# From PubChem BioAssay
# Only some compounds are listed: those with a hit (about 13% of all), similar ones and a draw of the others.
# USP7 block: human USP7 deubiquitinase inhibition. Q93009. purified USP7, Ub-rhodamine cleavage fluorescence. inhibition, % at 20 µM. 0.3% of 47,000 active. AID 1645854
# USP28 block: human USP28 deubiquitinase inhibition. Q96RU2. purified USP28, Ub-rhodamine cleavage fluorescence, 30 min. inhibition, % at 25 µM. 3% of 47,000 active. AID 1645857
# USP17 block: blocks human USP17 ubiquitin-rhodamine cleavage. 6.5% of 47,000 active. inhibition, % at 50 µM. purified USP17, Ub-rhodamine cleavage fluorescence, 3 h. AID 1645855
# Target sequence (A8MUK1 whole entry, looked up): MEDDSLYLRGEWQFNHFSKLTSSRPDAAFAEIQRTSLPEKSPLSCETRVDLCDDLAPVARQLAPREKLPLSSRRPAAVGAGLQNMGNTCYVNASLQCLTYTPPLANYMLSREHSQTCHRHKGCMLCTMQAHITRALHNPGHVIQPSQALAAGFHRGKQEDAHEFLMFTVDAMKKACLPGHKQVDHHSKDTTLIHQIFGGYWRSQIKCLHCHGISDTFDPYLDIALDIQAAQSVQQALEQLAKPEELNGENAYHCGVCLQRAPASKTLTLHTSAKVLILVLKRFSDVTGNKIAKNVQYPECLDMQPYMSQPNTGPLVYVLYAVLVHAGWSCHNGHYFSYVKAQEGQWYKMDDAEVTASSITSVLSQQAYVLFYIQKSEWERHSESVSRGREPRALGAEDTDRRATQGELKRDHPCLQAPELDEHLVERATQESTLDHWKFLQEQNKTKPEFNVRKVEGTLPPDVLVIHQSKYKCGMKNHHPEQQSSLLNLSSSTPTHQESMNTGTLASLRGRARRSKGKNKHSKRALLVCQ
# USP30 inh: human USP30 deubiquitinase inhibition; Q70CQ3; purified USP30, Ub-rhodamine cleavage fluorescence; inhibition, % at 25 µM; 5.3% of 47,000 active
# USP10 block: human USP10 deubiquitinase inhibition; Q14694; purified USP10, Ub-rhodamine fluorescence, 60 min; inhibition, % at 20 µM; 1.1% of 47,000 active
# USP8 block: human USP8 deubiquitinase inhibition; purified USP8, Ub-rhodamine cleavage fluorescence, 30 min; 4.2% of 47,000 active; P40818; inhibition, % at 20 µM
# Active calls of the source: *; i = inactive; . = no result given. No stated cut-off is given here; in the data, active means inhibition above about 30%; inactive means the rest.
SMILES,USP7 block,USP28 block,USP17 block,USP30 inh,USP10 block,USP8 block
CC(=O)Nc1ccc(S(=O)(=O)N(Cc2cc3ccc(C)cc3[nH]c2=O)CC2CCCO2)cc1 (centres undefined),-6.6,-3.1,0.9,-23.7,-1.8,6.7
O=C(NC1CCN(Cc2ccccc2)CC1)c1cn(-c2ccc(F)cc2)nn1,-4.5,-9.8,-8.7,-9.1,-4.5,0.2
COc1ccc(C(=O)Nc2cc3c4c(c2)C(C)C(=O)N4CCC3)cc1 (centres undefined),-1.7,51.7*,7.5,-0.1,-5.4,3.3
COc1cccc(CNC(=O)Cc2cccc3ccccc23)c1,-2.8,-0.4,7.2,-55.0,-3.3,13.9
CC(NC(=O)COc1ccc2ccccc2c1)C(=O)O (centres undefined),0.7,-7.5,0.1,1.5,0.2,7.3
CC1=C(c2ccc(Cl)cc2)S(=O)(=O)NC1=NCC(=O)Nc1ccc(F)cc1,10.1,7.1,64.1*,43.6*,3.3,23.0
CCOC(=O)c1noc2ncn(Cc3nc(-c4ccc(C)cc4)oc3C)c(=O)c12,1.7,12.5,31.0*,34.6*,-2.1,6.4
Cn1c(=O)c2c(nc(CN3CCOCC3)n2CC(N)=O)n(C)c1=O,-7.5,-2.7,-2.8,-4.5,3.0,0.3
Cn1cccc1C(=O)Nc1cnn(-c2ncc(N3CCCC3)cn2)c1,-4.6,-17.4,31.4*,-108.9,-3.2,-7.2
COc1ccc(NC(=O)CCc2c(C)c3c(C)nn(-c4ccccc4)c3n(C)c2=O)cc1OC,7.8,7.9,16.5,2.6,-0.6,-1.2
O=S(=O)(Nc1ccc2ccccc2c1)c1ccc2c(c1)OCCCO2,5.2,6.3,19.6,12.1,10.7,17.6
CC1CCN(c2nc3[nH]c(=O)n(C(C)C)c(=O)c3s2)CC1,5.3,-21.7,-17.2,-37.1,-0.9,-7.6
O=C(c1nc2c(s1)CCCN2C(=O)c1cccnc1)N1CCCC1,5.5,17.3,12.6,14.7,1.4,3.1
CCc1cc2c(=O)n(Cc3ccco3)c(SCC(=O)Nc3ccccc3O)nc2s1,3.6,13.3,.,43.7*,19.5,11.4
COc1ccccc1CNC(=O)C(=O)c1cn(CC(=O)N2CCCCC2)c2ccccc12,.,12.9,15.5,25.7,2.0,0.0
CC(C)N1CC[C@@H]2[C@H]1C(=O)NC[C@H](CCC(=O)N1CCN(c3ccccn3)CC1)N2C,-3.6,41.9*,-32.3,39.5*,0.1,61.7*
CCc1ccc(-n2c(=O)c3ccccc3n(CC(=O)NC3CCCC3)c2=O)cc1,6.9,31.1*,62.4*,51.6*,9.4,4.6
Cc1cc(C)cc(NC(=O)CSc2ccc(-c3ccncc3)nn2)c1,0.7,19.0,-5.5,55.0*,-2.5,4.9
COc1ccc(NC(=O)c2ccc(S(C)(=O)=O)cc2Cl)cc1,-0.2,46.1*,8.7,-14.2,1.4,4.6
CCN(CC)c1ccc(NC(=O)c2cnn3c(C(F)F)cc(-c4ccc(OC)cc4)nc23)cc1,-1.1,11.2,15.7,13.6,3.3,10.9
O=C(Nc1cccc(-c2nc3ccccc3[nH]2)c1)c1cc2ccccc2oc1=O,4.0,-3.1,59.5*,37.2*,3.9,0.8
COc1ccccc1NS(=O)(=O)c1cccc(C(=O)N2CCCCCC2)c1,11.0,13.1,4.7,36.1*,12.9,-36.8
CN1CCN(C(=O)c2oc3ccccc3c2NC(=O)c2ccc(F)cc2)CC1,0.7,10.8,7.4,15.5,-1.2,41.0*
O=C(NC1=NCCS1)c1cnn(Cc2ccccc2)c1,1.7,-7.2,1.7,-0.4,2.2,-0.5
Cc1cccc(NC(=O)C(=O)NCC(c2cccnc2)N2CCc3ccccc3C2)c1 (centres undefined),0.1,6.7,25.4,-17.6,-5.1,60.7*
SMILES,USP7 block,USP28 block,USP17 block,USP30 inh,USP10 block,USP8 block
O=C(CNC(=O)c1cc2c(=O)n3ccccc3nc2s1)c1ccccc1,-33.7,-74.8,-34.3,-214.4,-2.0,43.7*
COc1ccc(-c2nc(NC(=O)c3c(-c4ccccc4)noc3C)sc2C)cc1,4.5,12.8,-0.1,14.2,5.3,0.0
Cc1ccc2c(c1)c(=O)cc(C(F)(F)F)n2C[C@H]1CCCN1C(=O)C1CC1,-0.4,14.1,-1.6,41.5*,-3.9,0.2
COc1ccc(CCn2c(N)c(-c3nc4ccccc4n3C)c3nc4ccccc4nc32)cc1,-82.1,-18.3,7.9,-55.3,-9.5,16.7
O=C(NCc1ccc(Cl)cc1)c1noc2c1CCc1sccc1-2,-4.3,-4.7,29.8,-24.9,-7.0,74.7*
NC(=O)c1cc2cc(F)ccc2nc1C1CCN(C(=O)CCN2CCOCC2)CC1,-2.2,-8.4,-1.5,-0.5,-0.8,-0.3
N#Cc1ccccc1Cn1c(=O)n(Cc2ccco2)c(=O)c2ccccc21,-8.8,37.9*,53.7*,33.4*,13.3,7.6
O=C(CCn1c(=O)c2ccccc2n(Cc2cccc(Cl)c2)c1=O)NCc1ccccc1Cl,10.0,-2.8,12.3,20.8,12.4,19.8
Cc1ccc(OCCCOc2cccc3ccc(C)nc23)c([N+](=O)[O-])c1,-4.7,-5.0,-12.7,-4.0,6.9,-48.6
Cc1cccc(C(=O)Nc2ccc3c(c2)nc(CCN2CCCCC2)n3C)c1,-6.9,-12.7,-14.4,-20.3,-4.1,-2.1
COc1ccc(CNC(=O)c2ccc(CNS(=O)(=O)c3ccc(NC(C)=O)cc3)cc2)cc1,7.0,12.5,41.1*,36.8*,4.5,18.8
CC(=O)N1C[C@H](c2ccccc2)[C@H]2CN(C(=O)c3ccc(=O)[nH]c3)CC[C@H]21,3.8,14.7,7.3,30.3*,2.5,8.1
O=C(N1CCCC1)C1(Cc2ccccc2-c2cccnc2)CCOCC1,-1.7,-3.7,0.0,-0.1,-0.2,0.8
Cc1ccc2c(c1)N(C)C(=O)c1cc(NC(=O)c3ccc(F)cc3)ccc1O2,20.3,24.1,23.3,88.9*,40.1*,77.0*
O=C(NCc1cccnc1)c1cnn2c(C(F)(F)F)cc(-c3ccccc3)nc12,-1.9,1.5,13.6,64.3*,-1.5,-0.4
Cc1ccc(NC(=O)C2CCCN(c3cnccn3)C2)cc1 (centres undefined),1.1,-4.2,0.7,2.2,-0.5,-0.1
O=C(Cn1c(=O)n(Cc2ccc3c(c2)OCO3)c(=O)c2ccccc21)c1ccccc1,3.9,12.4,22.7,36.2*,-0.3,36.1*
COc1cc(=O)[nH]c(SCC(=O)Nc2cccc(C)c2)n1,1.9,-1.8,-15.9,-14.5,-0.7,-11.6
O=C(Nc1ccc2c(c1)OCCCO2)c1cc(=O)[nH]c2ccccc12,2.7,.,46.1*,.,2.9,0.6
CS(=O)(=O)N1CCN(Cc2ccc(=O)n(CC3CC3)c2)CC1,0.2,-0.1,21.9,-16.2,-2.0,48.4*
CN(C)S(=O)(=O)c1cccc(C(=O)OCc2ccccc2C#N)c1,0.1,35.6*,-0.5,21.7,0.3,-0.9
